# Assay outcomes (PubChem)
# A selection: hits, their analogues and other compounds. The true share with any hit is near 17%.
# DT40 TDP1 no CPT: qHTS for Inhibitors of human tyrosyl-DNA phosphodiesterase 1 (TDP1): qHTS in cells in absence of CPT; DT40 Tdp1-/- hTDP1 cells, no CPT, ATP luminescence, 48 h; Potency, µM (titrated, usually from 46.2 µM), for inactives: top-dose activity change, negative = growth inhibition, most hits filed as inhibitors; 420,000 tested, 15% active; AID 686978, 2013; further: on the % scale 0 is the no-effect control and ±100 the full control effect; nearly all actives have a fitted effect of over 55% in size
#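 Stably hTDP1-transfected Tdp1-null chicken DT40 cells were treated with library compounds minus camptothecin and grown for at least 48 hr at 37 °C, after which cellular ATP was quantified by luminescence.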
# TGFb SMAD3 inh: qHTS for Inhibitors of TGF-b | HepG2 CAGA-GFP TGF-b/SMAD3 reporter, GFP fluorescence, 18 h; TGF-beta stimulated, 500 pg/mL final | AID 588855, 2011 | Potency, µM (doses to about 46.1 µM), without a hit: at the top dose activity, negative = inhibition, usual class: inhibitors | 410,000 tested, 1.2% active; further: on the % scale 0 is the no-effect control and ±100 the full control effect; nearly all actives have a fitted effect of over 65% in size
#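 GFP signal (ex488/em500-530) from TGF-beta-stimulated HEPG2 CAGA-GFP cells, 500 pg/mL final, 18 h at 37 degrees C in DMEM plus 1% FBS, normalized to unstimulated and DMSO-stimulated controls.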
# HepG2 tox: qHTS for Inhibitors of TGF-b: Cytotox Counterscreen; HepG2 CAGA-GFP viability, ATP luminescence, 18 h; Potency, µM (series often up to 46.1 µM), without a hit: top-dose activity change, negative = cytotoxicity, usual class: cytotoxic; 410,000 tested, 0.76% active; AID 588856, 2011
#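 HepG2 CAGA-GFP cells (1000/well, DMEM with 1% FBS) received compound, then TGF-beta at 500 pg/mL final, and were incubated 18 hours at 37 degrees C. Viability was read by CellTiter-Glo luminescence. Media-only wells were set as complete cell-killing and DMSO as no toxicity.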
# ATXN2 expr inh: Primary qHTS for Inhibitors of ATXN expression | Potency, µM (series often up to 57 µM), without a hit: at the highest dose activity change, negative = inhibition, actives largely listed as inhibitors | HEK-293 ATXN2-luciferase reporter, luminescence, 24 h | 360,000 tested, 0.72% active; further: on the % scale 0 is the no-effect control and ±100 the full control effect; nearly all actives have a fitted effect of over 55% in size
#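 ATXN2-luciferase reporter cells (luciferase flanked by upstream and downstream ATXN2 gene portions) were treated 24 h at 37 °C with compounds at up to 57 uM. SteadyGlo luminescence gave expression; GF-AFC fluorescence gave viability.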
# TDP1 cell CPT: qHTS for Inhibitors of human tyrosyl-DNA phosphodiesterase 1 (TDP1): qHTS in cells in presence of CPT. Potency, µM (top dose mostly 46.2 µM), for the others: at the highest dose activity change, negative = growth inhibition, hits mostly inhibitors. 420,000 tested, 12% active. AID 686979, 2013. chicken DT40 Tdp1-/-;hTDP1 cells + 20 nM CPT, ATP luminescence, 48 h; further: on the % scale 0 is the no-effect control and ±100 the full control effect; nearly all actives have a fitted effect of over 55% in size
#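 Cell growth measured by CellTiter-Glo luminescence after a minimum 48 h, 37 C compound exposure with 20 nM CPT in Tdp1-knockout DT40 cells stably expressing hTDP1, seeded 400/well; qHTS titration format.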
# S2 tox: Viability Counterscreen for Primary qHTS for Inhibitors of ATXN expression; S2 cells (HEK-293 line with an ATXN2-luciferase reporter) viability, CellTiter-Fluor protease fluorescence, 24 h; Potency, µM (highest dose often 56.7 µM), actives largely listed as cytotoxic; 400,000 tested, 0.49% active; further: nearly all actives have a fitted effect of over 40% in size
# Starred values were filed as active, the others as inactive; i = inactive; ? = inconclusive; . = no result shown; [ ] = dose if it differs, or a comment. The call rests on the fitted dose curve; in most records, active means well fitted curve in the direction sought with a large enough effect; inconclusive means small, poorly fitted or top-dose-only effect, or another doubt; inactive means no such curve, though single readings can be large; an effect the other way counts as inactive or inconclusive. Potency means the concentration at half of the fitted maximal effect.
SMILES,DT40 TDP1 no CPT,TGFb SMAD3 inh,HepG2 tox,ATXN2 expr inh,TDP1 cell CPT,S2 tox
COc1cc(-c2nnc(SCC3(c4ccc(Br)cc4)OCCO3)o2)cc(OC)c1OC,?,-5%,6%,7%,16µM*,i
COc1ccc(NC(=O)CSc2nccn2Cc2ccco2)cc1OC,-15%,-1%,-1%,2%,-28%,i
CCOC(=O)C1(Cc2ccccc2)CCCN(Cc2cccc(C(C)=O)c2)C1 (stereo not given),16µM*,-13%,-20%,-14%,?,i
CCSc1ccc(-c2cc(NC=O)c3ncc(-c4cc(OC)c(OC)c(OC)c4)n3c2)cc1,?,-20%,-20%,-19%,?,?
O=C(Nc1nc(-c2ccc(Cl)cc2)cs1)c1cccnc1,18µM*,-16%,-9%,-17%,?,i
Cc1nc(Nc2ccc(Cl)cc2)c2nnn(Cc3ccccc3)c2n1,?,-6%,3%,3%,?,i
CCN(CC)S(=O)(=O)c1ccc2oc(C(=O)NCc3ccc(C)cc3)c(C)c2c1,?,-4%,-29%,?,?,i
CCOC(=O)c1c(NC(C)=O)c2c3c(sc2n1Cc1nc(-c2ccccc2C)oc1C)CCCC3,-17%,2%,2%,0%,0%,i
CCOC(=O)c1c(NC(=O)CSC(=S)N2CCOCC2)sc(C)c1C,-29%,1%,-11%,-14%,-13%,i
COc1ccc(-c2cn3cccnc3n2)cc1NC(=O)C1CC1,4%,14%,-2%,-6%,0%,?
CCN(CC)c1ccc(S(=O)(=O)N2CCCCC2)cc1NC(=O)CSCc1c(C)noc1C,?,-12%,-22%,3%,?,i
CCOc1ccc(C(c2c(O)cc(C)n(CCOC)c2=O)N2CCN(c3ccccc3)CC2)cc1 (stereo not given),-9%,38%,0%,.,1%,.
CCN(CC)C(=O)c1cc([N+](=O)[O-])cc2c1-c1ccc([N+](=O)[O-])cc1C2=C(C#N)C#N,16µM*,?,-29%,-17%,0.65µM*,i
O=C(c1ccco1)N1CCN(c2ccc(N3CCCCC3)nn2)CC1,-2%,17%,-2%,35%,10%,i
CCOC(=O)N1CCN(C(=O)CN(c2ccccc2)S(C)(=O)=O)CC1,-5%,-31%,-17%,-13%,10%,i
CCc1ccccc1N1CC(c2nc3ccccc3n2CCC2CCCCC2)CC1=O (stereo not given),5.2µM*,?,10µM*,?,5.8µM*,28µM*
Cc1ccc(CNc2ncnc3onc(-c4ccc(F)cc4)c23)cc1,?,0%,-10%,13%,?,i
N#CCC(=O)N/N=C/c1ccc(Cl)cc1,0%,21%,37%,14%,?,i
O=C(N/N=C/c1cccc(OCc2ccccc2)c1)c1ccc(Br)cc1,18µM*,7%,9%,2%,?,i
CC(=O)N1CCC[C@H]1C(=O)NCC1Cc2cc(Cl)cc(-c3ccc4[nH]ccc4c3)c2O1 (stereo not given in full),?,.,.,.,23%[9.04 µM],?
CCOC(=O)C(Cc1cc(N)c(Oc2ccc(OC)cc2)c(N)c1)NC(C)=O (stereo not given),-26%,-17%,10%,2%,-3%,i
